Measurements as given in paper PMC7862700, “An all-to-all approach to the identification of sequence-specific readers for epigenetic DNA modifications on cytosine”.

Experiments:
Assay in all cases: DAPPL (digital affinity profiling via proximity ligation, sequencing); 10 mM Tris-HCl pH 7.5, 50 mM NaCl, 1 mM DTT, 4% glycerol, room temperature, 30 min; GST-TFs on glutathione beads, 16-mer random dsDNA library, 0.1% formaldehyde crosslink after washing; high values mean tight binding
[1] = target: T1, FLI1 (Homo sapiens, UniProt Q01543 1-452); settings: protein: recombinant; tags: N-terminal GST; dsDNA, one strand shown
T1 sequence: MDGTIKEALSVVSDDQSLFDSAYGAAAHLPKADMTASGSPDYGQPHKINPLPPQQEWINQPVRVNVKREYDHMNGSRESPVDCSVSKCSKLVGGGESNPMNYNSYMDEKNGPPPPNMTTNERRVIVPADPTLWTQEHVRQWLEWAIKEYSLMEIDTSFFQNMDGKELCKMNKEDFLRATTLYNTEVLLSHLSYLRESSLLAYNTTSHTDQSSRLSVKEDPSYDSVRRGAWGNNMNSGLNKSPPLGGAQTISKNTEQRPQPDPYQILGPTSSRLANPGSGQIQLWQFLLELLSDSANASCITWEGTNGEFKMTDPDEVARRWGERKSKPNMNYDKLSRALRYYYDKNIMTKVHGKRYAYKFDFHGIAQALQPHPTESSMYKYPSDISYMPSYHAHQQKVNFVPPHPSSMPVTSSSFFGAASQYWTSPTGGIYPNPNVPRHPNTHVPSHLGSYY
How it was run: (§1)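 Sequencing on an Illumina NextSeq500 followed washing, crosslinking with 0.1% formaldehyde, proximity ligation (BsaI/T4 ligase, 1 h, 37 °C) and PCR amplification of pools that had been incubated for 30 min at room temperature with 200 nmole of a random double-stranded 16-mer DNA library in Tris/NaCl/DTT/glycerol buffer. Each pool held DNA-barcoded human transcription factors, expressed in yeast as GST fusions and captured on glutathione beads, plus a tag-only sample. Binding signal is a hexamer's read frequency for a factor divided by its frequency in the tag-only sample.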

[2] = target: T2, ELK1 (Homo sapiens, UniProt P19419 1-428); settings: protein: recombinant; tags: N-terminal GST; dsDNA, one strand shown
T2 sequence: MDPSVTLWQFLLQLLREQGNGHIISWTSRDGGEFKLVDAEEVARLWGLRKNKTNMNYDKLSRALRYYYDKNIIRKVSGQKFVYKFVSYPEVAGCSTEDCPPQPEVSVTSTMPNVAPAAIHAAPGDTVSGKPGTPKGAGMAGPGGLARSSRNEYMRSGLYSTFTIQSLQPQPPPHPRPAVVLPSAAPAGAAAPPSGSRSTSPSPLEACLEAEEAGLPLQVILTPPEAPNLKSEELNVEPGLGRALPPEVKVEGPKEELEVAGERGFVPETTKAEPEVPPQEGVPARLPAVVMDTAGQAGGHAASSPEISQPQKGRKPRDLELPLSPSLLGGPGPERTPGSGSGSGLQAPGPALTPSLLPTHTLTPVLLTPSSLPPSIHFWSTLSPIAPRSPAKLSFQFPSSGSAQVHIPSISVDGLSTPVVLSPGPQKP
How it was run: as §1

[3] = target: T3, GABPA (Homo sapiens, UniProt Q06546 1-454); settings: protein: recombinant; tags: N-terminal GST; dsDNA, one strand shown
T3 sequence: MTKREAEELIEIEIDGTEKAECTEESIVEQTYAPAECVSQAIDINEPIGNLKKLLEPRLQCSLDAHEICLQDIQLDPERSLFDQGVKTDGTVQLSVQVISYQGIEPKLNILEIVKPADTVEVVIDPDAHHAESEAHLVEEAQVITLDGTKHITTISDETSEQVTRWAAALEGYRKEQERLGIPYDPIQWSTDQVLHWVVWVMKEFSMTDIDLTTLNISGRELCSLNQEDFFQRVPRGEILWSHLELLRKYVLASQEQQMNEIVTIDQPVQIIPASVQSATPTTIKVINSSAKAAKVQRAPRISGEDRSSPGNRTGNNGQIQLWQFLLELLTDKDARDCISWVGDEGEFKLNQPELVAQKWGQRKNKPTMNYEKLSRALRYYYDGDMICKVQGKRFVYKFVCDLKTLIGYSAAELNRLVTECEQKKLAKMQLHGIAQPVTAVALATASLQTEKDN
How it was run: as §1

[4] = target: T4, ERG (Homo sapiens, UniProt P11308 1-479); settings: protein: recombinant; tags: N-terminal GST; dsDNA, one strand shown
T4 sequence: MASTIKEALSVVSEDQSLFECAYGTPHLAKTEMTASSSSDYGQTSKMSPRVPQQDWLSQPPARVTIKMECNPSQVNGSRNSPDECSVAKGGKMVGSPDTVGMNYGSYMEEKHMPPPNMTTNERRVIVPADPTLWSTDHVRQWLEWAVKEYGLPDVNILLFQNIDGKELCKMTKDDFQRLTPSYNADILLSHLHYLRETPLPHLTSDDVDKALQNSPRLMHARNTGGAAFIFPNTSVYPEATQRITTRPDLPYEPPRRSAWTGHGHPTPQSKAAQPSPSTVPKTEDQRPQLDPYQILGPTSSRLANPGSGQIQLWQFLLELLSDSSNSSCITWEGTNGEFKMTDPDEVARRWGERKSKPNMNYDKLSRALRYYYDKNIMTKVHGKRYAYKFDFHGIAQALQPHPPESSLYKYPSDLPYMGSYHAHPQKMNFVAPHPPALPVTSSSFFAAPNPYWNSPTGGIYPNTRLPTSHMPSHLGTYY
How it was run: as §1

[5] = target: ELF1 (Homo sapiens, UniProt P32519 1-619); settings: protein: recombinant; tags: N-terminal GST; dsDNA, one strand shown
How it was run: as §1

[6] = target: T5, EHF (Homo sapiens, UniProt Q9NZC4 1-300); settings: protein: recombinant; tags: N-terminal GST; dsDNA, one strand shown
T5 sequence: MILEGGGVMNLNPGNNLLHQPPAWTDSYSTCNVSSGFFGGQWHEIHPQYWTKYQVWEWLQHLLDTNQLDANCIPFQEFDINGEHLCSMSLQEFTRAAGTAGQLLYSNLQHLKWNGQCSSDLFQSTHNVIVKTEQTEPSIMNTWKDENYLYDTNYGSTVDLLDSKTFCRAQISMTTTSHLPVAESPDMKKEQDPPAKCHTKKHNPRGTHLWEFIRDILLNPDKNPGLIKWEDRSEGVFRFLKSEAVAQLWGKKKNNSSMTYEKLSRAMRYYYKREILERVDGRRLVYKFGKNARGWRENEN
How it was run: as §1

[7] = target: SPI1 (Homo sapiens, UniProt P17947 1-270); settings: protein: recombinant; tags: N-terminal GST; dsDNA, one strand shown
How it was run: as §1

[8] = target: SPIB (Homo sapiens, UniProt Q01892 1-262); settings: protein: recombinant; tags: N-terminal GST; dsDNA, one strand shown
How it was run: as §1

[9] = target: T6, ELK3 (Homo sapiens, UniProt P41970 1-407); settings: protein: recombinant; tags: N-terminal GST; dsDNA, one strand shown
T6 sequence: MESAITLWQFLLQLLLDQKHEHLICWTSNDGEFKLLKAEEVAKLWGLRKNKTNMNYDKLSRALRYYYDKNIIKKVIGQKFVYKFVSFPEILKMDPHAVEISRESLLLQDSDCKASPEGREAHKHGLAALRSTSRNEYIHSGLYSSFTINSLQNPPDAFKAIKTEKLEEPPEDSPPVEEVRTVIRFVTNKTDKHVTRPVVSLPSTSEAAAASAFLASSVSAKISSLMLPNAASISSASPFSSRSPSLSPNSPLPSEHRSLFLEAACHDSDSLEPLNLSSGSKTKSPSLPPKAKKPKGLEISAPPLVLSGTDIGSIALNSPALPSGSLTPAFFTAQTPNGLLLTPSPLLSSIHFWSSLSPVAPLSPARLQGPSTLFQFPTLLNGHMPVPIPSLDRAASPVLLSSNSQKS
How it was run: as §1

[10] = target: T7, FEV (Homo sapiens, UniProt Q99581 1-238); settings: protein: recombinant; tags: N-terminal GST; dsDNA, one strand shown
T7 sequence: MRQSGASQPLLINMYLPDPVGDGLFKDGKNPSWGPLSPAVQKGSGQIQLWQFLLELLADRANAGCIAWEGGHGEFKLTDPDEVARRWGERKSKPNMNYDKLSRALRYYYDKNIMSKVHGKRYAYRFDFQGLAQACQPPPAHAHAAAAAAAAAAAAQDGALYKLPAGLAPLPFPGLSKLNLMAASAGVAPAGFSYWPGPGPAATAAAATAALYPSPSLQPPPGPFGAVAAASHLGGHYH
How it was run: as §1

[11] = target: ETV5 (Homo sapiens, UniProt P41161 1-510); settings: protein: recombinant; tags: N-terminal GST; dsDNA, one strand shown
How it was run: as §1

[12] = target: HSF1 (Homo sapiens, UniProt Q00613 1-529); settings: protein: recombinant; tags: N-terminal GST; chain copies: 3; dsDNA, one strand shown
How it was run: as §1

[13] = target: T8, SPIC (Homo sapiens, UniProt Q8N5J4 1-248); settings: protein: recombinant; tags: N-terminal GST; dsDNA, one strand shown
T8 sequence: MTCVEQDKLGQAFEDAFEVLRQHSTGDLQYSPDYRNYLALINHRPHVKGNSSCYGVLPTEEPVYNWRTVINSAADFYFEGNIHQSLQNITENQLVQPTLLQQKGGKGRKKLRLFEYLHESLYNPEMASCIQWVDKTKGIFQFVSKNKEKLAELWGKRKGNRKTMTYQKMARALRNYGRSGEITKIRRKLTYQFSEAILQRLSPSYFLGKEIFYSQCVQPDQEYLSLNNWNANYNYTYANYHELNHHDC
How it was run: as §1

[14] = target: ELF4 (Homo sapiens, UniProt Q99607 1-663); settings: protein: recombinant; tags: N-terminal GST; dsDNA, one strand shown
How it was run: as §1

[15] = target: T9, ELK4 (Homo sapiens, UniProt P28324-2 1-405); settings: protein: recombinant; tags: N-terminal GST; dsDNA, one strand shown
T9 sequence: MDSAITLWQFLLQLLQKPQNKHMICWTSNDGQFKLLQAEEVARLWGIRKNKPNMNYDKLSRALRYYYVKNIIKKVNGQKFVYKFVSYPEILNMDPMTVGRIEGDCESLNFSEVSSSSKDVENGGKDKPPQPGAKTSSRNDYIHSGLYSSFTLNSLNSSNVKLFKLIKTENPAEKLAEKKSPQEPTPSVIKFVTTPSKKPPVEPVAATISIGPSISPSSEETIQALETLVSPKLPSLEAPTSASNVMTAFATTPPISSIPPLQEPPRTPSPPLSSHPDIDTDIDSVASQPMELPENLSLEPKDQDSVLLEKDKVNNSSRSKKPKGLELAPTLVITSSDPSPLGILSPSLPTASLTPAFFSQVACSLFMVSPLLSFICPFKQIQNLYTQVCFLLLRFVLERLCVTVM
How it was run: as §1

[16] = target: T10, ETV2 (Homo sapiens, UniProt O00321 1-342); settings: protein: recombinant; tags: N-terminal GST; dsDNA, one strand shown
T10 sequence: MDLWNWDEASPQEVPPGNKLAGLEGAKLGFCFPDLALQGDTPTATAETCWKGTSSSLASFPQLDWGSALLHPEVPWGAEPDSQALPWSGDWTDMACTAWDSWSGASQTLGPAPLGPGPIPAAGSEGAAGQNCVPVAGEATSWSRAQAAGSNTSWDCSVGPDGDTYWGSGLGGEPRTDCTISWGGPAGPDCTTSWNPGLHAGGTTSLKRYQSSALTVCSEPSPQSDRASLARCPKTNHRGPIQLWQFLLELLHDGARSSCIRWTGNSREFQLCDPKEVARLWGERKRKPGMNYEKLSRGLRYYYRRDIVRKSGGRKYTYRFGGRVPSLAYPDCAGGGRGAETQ
How it was run: as §1

[17] = target: T11, ELF3 (Homo sapiens, UniProt P78545 1-371); settings: protein: recombinant; tags: N-terminal GST; dsDNA, one strand shown
T11 sequence: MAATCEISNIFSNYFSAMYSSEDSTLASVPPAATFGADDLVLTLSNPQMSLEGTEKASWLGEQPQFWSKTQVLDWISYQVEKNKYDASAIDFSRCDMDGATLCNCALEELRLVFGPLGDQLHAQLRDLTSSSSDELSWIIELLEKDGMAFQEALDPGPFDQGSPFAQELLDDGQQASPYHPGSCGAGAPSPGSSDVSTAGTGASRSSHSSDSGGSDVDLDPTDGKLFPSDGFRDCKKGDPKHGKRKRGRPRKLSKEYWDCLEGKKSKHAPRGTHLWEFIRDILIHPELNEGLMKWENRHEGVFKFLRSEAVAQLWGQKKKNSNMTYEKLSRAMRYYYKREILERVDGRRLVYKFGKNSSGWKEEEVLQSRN
How it was run: as §1

[18] = target: CRX (Homo sapiens, UniProt O43186 1-299); settings: protein: recombinant; tags: N-terminal GST; dsDNA, one strand shown
How it was run: as §1

[19] = target: ETV1 (Homo sapiens, UniProt P50549 1-477); settings: protein: recombinant; tags: N-terminal GST; dsDNA, one strand shown
How it was run: as §1

ETV5, sequence (P41161 whole entry): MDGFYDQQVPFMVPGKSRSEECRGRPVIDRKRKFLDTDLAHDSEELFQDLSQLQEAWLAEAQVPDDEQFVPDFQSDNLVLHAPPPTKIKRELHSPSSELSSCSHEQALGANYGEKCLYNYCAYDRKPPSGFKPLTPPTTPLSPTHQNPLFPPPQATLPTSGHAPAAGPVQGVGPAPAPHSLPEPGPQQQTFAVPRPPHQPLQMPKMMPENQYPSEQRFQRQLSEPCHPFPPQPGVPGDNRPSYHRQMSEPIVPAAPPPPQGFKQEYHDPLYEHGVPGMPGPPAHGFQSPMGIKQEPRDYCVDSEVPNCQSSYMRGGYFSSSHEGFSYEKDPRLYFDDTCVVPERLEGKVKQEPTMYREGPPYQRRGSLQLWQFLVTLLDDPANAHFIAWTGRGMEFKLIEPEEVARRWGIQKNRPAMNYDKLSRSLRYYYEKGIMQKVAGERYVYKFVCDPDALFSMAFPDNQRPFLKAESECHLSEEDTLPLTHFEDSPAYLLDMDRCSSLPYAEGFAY
ELF4, sequence (Q99607 whole entry): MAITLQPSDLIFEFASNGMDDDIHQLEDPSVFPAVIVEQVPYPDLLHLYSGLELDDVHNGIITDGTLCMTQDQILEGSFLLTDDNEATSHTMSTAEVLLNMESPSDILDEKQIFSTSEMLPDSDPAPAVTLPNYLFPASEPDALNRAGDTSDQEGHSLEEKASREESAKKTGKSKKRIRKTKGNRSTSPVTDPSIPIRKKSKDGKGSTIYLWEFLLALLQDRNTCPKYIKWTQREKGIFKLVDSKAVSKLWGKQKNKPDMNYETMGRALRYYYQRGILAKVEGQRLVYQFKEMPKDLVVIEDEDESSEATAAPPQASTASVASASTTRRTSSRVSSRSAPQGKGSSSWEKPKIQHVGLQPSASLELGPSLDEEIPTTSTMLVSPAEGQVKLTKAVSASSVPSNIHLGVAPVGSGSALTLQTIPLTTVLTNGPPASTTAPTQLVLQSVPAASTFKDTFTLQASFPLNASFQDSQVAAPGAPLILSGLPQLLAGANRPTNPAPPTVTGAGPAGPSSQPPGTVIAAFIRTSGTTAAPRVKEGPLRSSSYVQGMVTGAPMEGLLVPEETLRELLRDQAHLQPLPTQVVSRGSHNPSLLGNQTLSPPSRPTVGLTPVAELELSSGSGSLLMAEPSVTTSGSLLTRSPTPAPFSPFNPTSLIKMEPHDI
SPIB, sequence (Q01892 whole entry): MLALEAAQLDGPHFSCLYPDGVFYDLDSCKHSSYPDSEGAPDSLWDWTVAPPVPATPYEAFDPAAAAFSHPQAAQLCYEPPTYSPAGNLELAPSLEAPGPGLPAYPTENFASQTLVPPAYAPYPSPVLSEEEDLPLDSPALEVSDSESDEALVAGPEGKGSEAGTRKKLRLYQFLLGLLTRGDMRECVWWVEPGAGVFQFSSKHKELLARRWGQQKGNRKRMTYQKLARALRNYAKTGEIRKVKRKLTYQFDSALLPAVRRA
HSF1, sequence (Q00613 whole entry): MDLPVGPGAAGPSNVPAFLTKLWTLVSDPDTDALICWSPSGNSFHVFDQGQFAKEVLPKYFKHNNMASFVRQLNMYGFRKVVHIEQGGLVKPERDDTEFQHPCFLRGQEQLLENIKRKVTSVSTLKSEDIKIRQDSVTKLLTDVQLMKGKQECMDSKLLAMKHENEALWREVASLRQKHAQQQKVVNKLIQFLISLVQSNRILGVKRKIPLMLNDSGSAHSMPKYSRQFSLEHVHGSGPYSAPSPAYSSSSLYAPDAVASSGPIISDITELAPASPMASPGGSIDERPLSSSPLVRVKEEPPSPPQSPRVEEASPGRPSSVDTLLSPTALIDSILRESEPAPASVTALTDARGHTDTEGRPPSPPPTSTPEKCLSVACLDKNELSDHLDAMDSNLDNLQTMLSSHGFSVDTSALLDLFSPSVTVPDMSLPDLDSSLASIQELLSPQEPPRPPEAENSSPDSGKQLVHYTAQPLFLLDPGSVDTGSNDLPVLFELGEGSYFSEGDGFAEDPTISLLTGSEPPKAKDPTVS
ETV1, sequence (P50549 whole entry): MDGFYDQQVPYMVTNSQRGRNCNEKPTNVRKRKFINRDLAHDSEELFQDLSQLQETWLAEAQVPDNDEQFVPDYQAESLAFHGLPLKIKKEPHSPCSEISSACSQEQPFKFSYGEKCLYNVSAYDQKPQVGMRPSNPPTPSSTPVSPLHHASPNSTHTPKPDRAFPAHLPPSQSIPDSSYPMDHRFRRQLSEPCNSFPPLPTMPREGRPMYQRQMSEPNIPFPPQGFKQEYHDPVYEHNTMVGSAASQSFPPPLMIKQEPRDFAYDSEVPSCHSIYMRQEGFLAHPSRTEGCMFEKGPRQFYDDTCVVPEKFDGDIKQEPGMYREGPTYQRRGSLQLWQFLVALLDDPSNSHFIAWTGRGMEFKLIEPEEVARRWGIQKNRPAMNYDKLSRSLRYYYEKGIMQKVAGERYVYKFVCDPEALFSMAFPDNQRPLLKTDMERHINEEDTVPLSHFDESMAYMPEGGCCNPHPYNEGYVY
ELF1, sequence (P32519 whole entry): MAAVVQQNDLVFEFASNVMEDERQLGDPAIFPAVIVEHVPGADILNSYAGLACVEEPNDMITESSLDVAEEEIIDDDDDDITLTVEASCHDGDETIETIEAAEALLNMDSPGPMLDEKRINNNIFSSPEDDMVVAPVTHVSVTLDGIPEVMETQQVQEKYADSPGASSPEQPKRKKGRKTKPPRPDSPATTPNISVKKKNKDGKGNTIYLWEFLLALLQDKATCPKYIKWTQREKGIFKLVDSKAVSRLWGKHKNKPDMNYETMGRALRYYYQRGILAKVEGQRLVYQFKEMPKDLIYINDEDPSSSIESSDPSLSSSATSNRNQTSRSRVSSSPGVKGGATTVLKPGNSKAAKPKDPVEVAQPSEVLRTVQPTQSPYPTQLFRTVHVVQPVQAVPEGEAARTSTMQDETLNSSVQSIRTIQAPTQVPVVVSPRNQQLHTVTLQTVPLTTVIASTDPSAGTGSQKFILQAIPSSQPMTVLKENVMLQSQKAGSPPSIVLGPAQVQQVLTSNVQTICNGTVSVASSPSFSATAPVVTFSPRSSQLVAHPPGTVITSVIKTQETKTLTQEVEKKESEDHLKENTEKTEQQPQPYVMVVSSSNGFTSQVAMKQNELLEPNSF
CRX, sequence (O43186 whole entry): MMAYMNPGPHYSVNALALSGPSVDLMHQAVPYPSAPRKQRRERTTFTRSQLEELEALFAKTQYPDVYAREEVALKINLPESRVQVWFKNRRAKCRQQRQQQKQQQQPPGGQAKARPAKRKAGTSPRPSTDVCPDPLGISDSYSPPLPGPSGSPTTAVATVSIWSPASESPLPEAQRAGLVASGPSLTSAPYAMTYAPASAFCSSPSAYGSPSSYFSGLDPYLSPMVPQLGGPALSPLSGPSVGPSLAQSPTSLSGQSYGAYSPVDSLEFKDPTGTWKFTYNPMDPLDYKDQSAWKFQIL

Q: Which results are given for TTTCAT?
A: binding signal [1]: 1.11 fold enrichment (6-mer frequency, TF over GST control); binding signal [2]: 1.09 fold enrichment (6-mer frequency, TF over GST control); binding signal [3]: 1.22 fold enrichment (6-mer frequency, TF over GST control); binding signal [4]: 1.15 fold enrichment (6-mer frequency, TF over GST control); binding signal [5]: 1.18 fold enrichment (6-mer frequency, TF over GST control); binding signal [6]: 1.17 fold enrichment (6-mer frequency, TF over GST control); binding signal [7]: 1.14 fold enrichment (6-mer frequency, TF over GST control); binding signal [8]: 1.22 fold enrichment (6-mer frequency, TF over GST control); binding signal [9]: 1.15 fold enrichment (6-mer frequency, TF over GST control); binding signal [10]: 1.12 fold enrichment (6-mer frequency, TF over GST control); binding signal [11]: 1.09 fold enrichment (6-mer frequency, TF over GST control); binding signal [12]: 1.13 fold enrichment (6-mer frequency, TF over GST control); binding signal [13]: 1.11 fold enrichment (6-mer frequency, TF over GST control); binding signal [14]: 1.2 fold enrichment (6-mer frequency, TF over GST control); binding signal [15]: 1.19 fold enrichment (6-mer frequency, TF over GST control); binding signal [16]: 1.1 fold enrichment (6-mer frequency, TF over GST control); binding signal [17]: 1.11 fold enrichment (6-mer frequency, TF over GST control); binding signal [18]: 1.18 fold enrichment (6-mer frequency, TF over GST control); binding signal [19]: 1.16 fold enrichment (6-mer frequency, TF over GST control)
